Test results as given in PubChem BioAssay (NCI).
Compounds without any hit were thinned out: in the full panel of roughly 83,000, 20% have a hit.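 Negative percent growth values reflect cell death: -40 means 40% of the cells present at the start died, and -100 means all died.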 A number with no mark means an inactive call. Activity calls are given as the source filed them. How the source made its calls: active means growth percent below 10; inactive means the rest.

What was measured:
Test in all cases: NCI-60 one-dose screen, 48 h (100 = growth as untreated, 0 = no growth, -100 = all killed)
Conditions in all cases: 10 µM unless noted
OVCAR-8 ovarian = test system: OVCAR-8 ovarian
OVCAR-5 ovarian = test system: OVCAR-5 ovarian
OVCAR-4 ovarian = test system: OVCAR-4 ovarian
SK-OV-3 ovarian = test system: SK-OV-3 ovarian
IGROV1 ovarian = test system: IGROV1 ovarian
OVCAR-3 ovarian = test system: OVCAR-3 ovarian
HS 578T breast = test system: HS 578T breast
NCI/ADR-RES ovarian = test system: NCI/ADR-RES ovarian
T-47D breast = test system: T-47D breast
RPMI-8226 leukemia = test system: RPMI-8226 leukemia

| SMILES | growth (OVCAR-8 ovarian) | growth (OVCAR-5 ovarian) | growth (OVCAR-4 ovarian) | growth (SK-OV-3 ovarian) | growth (IGROV1 ovarian) | growth (OVCAR-3 ovarian) | growth (HS 578T breast) | growth (NCI/ADR-RES ovarian) | growth (T-47D breast) | growth (RPMI-8226 leukemia) |
| --- | --- | --- | --- | --- | --- | --- | --- | --- | --- | --- |
| NC(=O)N/N=C/c1ccc(Br)o1 | 107% | 98.7% | 111% | 101% | 97.8% | 113% | 109% | 105% | 91.4% |  |
| CN(C)c1cccc2c(S(=O)(=O)N[C@H]3CC[C@H]4[C@@H]5CCc6cc(O)ccc6[C@H]5CC[C@]34C)cccc12 | 45.8% | 78.1% | 50.6% | 33.3% | 33.1% | 19.7% | 56.5% | 12.3% | 21.5% |  |
| Clc1ccc(-c2nc(-c3cccs3)no2)c(Cl)c1 | 97.1% |  |  | 93.9% | 66.8% | 99.2% | 96.1% | 103% | 51.7% | 86% |
| CN1C(=O)/C(=C/c2nc(-c3cccc(F)c3)n3ccccc23)c2ccccc21 | 34.9% | 100% | 41.9% | 66.6% | 7.47% (active) | 60.6% | 33% | 66.4% | 50.1% |  |
| OC(c1cc(C(F)(F)F)nc2c(C(F)(F)F)cccc12)C1CCCCN1 (configuration not stated) |  |  | 56.7% | 78.7% | 44.7% | 73.7% | 62.4% | 50.5% | 75.2% | 80% |
| CC(C)COCC(CN(Cc1ccccc1)c1ccccc1)N1CCCC1 (configuration not stated) |  |  | 49.9% | 74.9% | 53.3% | 72.4% | 81.6% | 65.2% | 66.1% | 46.4% |
| COc1cc(/C=C2\COc3ccc(O)c(O)c3C2=O)cc(OC)c1 | 14.6% | -29.2% (active) | 31.1% | 38.2% | -61.3% (active) | -32.3% (active) | 21.8% | 0.0937% (active) | -12.1% (active) |  |
| Cc1cc(C)c(OC(=O)CSc2nc3ccccc3c(=O)n2CCc2ccccc2)cc1C | 95.3% | 110% | 101% | 95.7% | 89.4% | 99% | 94.5% | 89.3% | 90.5% |  |
| S=C1SCN(Cc2ccccc2)CN1Cc1ccco1 | 89.1% | 120% | 99.9% | 96.2% | 84.4% | 75.3% | 109% | 99.2% | 59.3% |  |
| CCCCCCCC/C=C/CCCCCCCC1=NC(C)(C)CN1CC(C)O (configuration not stated) | 38.8% | 83.8% | 61.7% | 88.5% | -15.1% (active) | 31% | 3.01% (active) | 73.4% | 28.6% |  |
| COc1ccc2[nH]cc(/C=C3/C(=O)Nc4ccc(Cl)cc43)c2c1 | 52% | 78.1% | 51.5% | 22.5% | 54.4% | 18.1% | 31.9% | 49.6% | 61.9% |  |
| COc1ccc(/C=N/NC(=O)c2ccc(S(C)(=O)=O)cc2)cc1OC |  | 111% |  | 102% | 109% | 108% | 102% | 108% | 96.6% | 97.1% |
| Cc1cccc(Cl)c1NC(=O)c1ccc2nc(NC(=O)NC3CC(C)(C)NC(C)(C)C3)sc2c1 |  | 78% | 95.3% | 76.3% | 65.2% | 99.7% | 30.8% | 118% | 54% | 87.1% |
| O=C(/C=C/c1cc2ccccc2[nH]c1=O)c1ccc(O)cc1 | 22.3% | 78.6% | 62.9% | 39.8% | 53.8% | -18.8% (active) | -27.2% (active) | 36.4% | 66.1% |  |
